Reference: PubChem BioAssay (NCI)
This is part of a sample that, as a whole, favours compounds with a hit. Of some 83,000 tested, about 20% had one in any assay.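 Growth was measured after 48 h exposure to one concentration of compound in 96-well plates. Values under 10 count as active.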 Values without a mark were called inactive. Activity calls are given as the source filed them.

Tests used:
Experiment in all cases: NCI-60 one-dose screen, 48 h (100 = growth as untreated, 0 = no growth, -100 = all killed)
NCI-H23 lung = conditions: 10 µM unless noted
NCI-H226 lung = conditions: 10 µM unless noted
NCI-H322M lung = conditions: 10 µM unless noted
NCI-H460 lung = conditions: 10 µM unless noted
HOP-92 NSCLC = conditions: 10 µM
NCI-H522 lung = conditions: 10 µM
A549/ATCC NSCLC = conditions: 10 µM unless noted
786-0 renal = conditions: 10 µM unless noted
COLO 205 colon = conditions: 10 µM unless noted
DU-145 prostate = conditions: 10 µM unless noted
K-562 leukemia = conditions: 10 µM unless noted
MDA-MB-231 breast = conditions: 10 µM unless noted
RXF 393 renal = conditions: 10 µM unless noted
SF-268 CNS = conditions: 10 µM unless noted
SF-295 CNS = conditions: 10 µM unless noted
SF-539 CNS = conditions: 10 µM unless noted
UACC-257 melanoma = conditions: 10 µM unless noted
M14 melanoma = conditions: 10 µM unless noted
MALME-3M melanoma = conditions: 10 µM unless noted

Row | SMILES | growth (NCI-H23 lung) | growth (NCI-H226 lung) | growth (NCI-H322M lung) [%] | growth (NCI-H460 lung) | growth (HOP-92 NSCLC) | growth (NCI-H522 lung) | growth (A549/ATCC NSCLC) | growth (786-0 renal) | growth (COLO 205 colon) | growth (DU-145 prostate) | growth (K-562 leukemia) | growth (MDA-MB-231 breast) | growth (RXF 393 renal) | growth (SF-268 CNS) | growth (SF-295 CNS) | growth (SF-539 CNS) | growth (UACC-257 melanoma) | growth (M14 melanoma) | growth (MALME-3M melanoma)
1 | COc1ccc(/C=C2\SC(=O)N(Cc3cc(=O)oc4ccc(OC)cc34)C2=O)cc1 | 71.6% | 67.9% | 84.9 | 94.1% | 86% | 77.9% | 96.4% | 83.9% | 111% | 91.3% | 54.2% | 83.1% | 110% | 88.8% | 82.7% | 89.6% | 100% | 92.7% | –
2 | COc1ccccc1Nc1nnc(COc2ccc(CNC(=O)CCCC/C=C/C(C)C)cc2OC)o1 | 92.2% | 79.7% | 97.4 | 105% | 79.1% | 81% | 99.3% | 96.2% | 125% | 99% | 67.9% | 99.2% | 103% | 90.8% | 88.8% | 93.4% | 96.7% | 95.4% | –
3 | COc1ccc2oc(=O)cc(CN3C(=O)S/C(=C\c4ccc(Cl)cc4)C3=O)c2c1 | 90.9% | 92.3% | 104 | 102% | 86.5% | 79.6% | 97.9% | 93.1% | 136% | 96.5% | 64.1% | 108% | 116% | 92.2% | 92% | 99.6% | 103% | 96.2% | –
4 | CC(=O)c1nn(-c2ccc(C)cc2)cc1C(=O)c1cc2c(ccc3ccccc32)oc1=O | 91.2% | 90.1% | 91.5 | 100% | 77.6% | 81.5% | 96.8% | 93.4% | 107% | 110% | 81.2% | 73% | 126% | 99.5% | 92.1% | 94.1% | 104% | 91.3% | –
5 | Cc1c(CN(C)C)cc(C(C)C)cc1C(C)C | 102% | 93.5% | 129 | 111% | 129% | 85% | 101% | 103% | 131% | 113% | – | 104% | 112% | 111% | 116% | 118% | 108% | 108% | 124%
6 | COc1ccc(CN2C(=O)/C(=C\C(=O)c3ccc(OCCN4CCCC4)cc3)c3ccccc32)cc1 | 83.8% | 87.8% | 97.6 | 94.4% | 54.4% | 31.9% | 97.2% | 85.7% | 83.9% | 71.9% | -25.9% (active) | 93% | 65.2% | 84.3% | 93.9% | 86.6% | 105% | 79.6% | –
7 | N=c1c2c(=O)n3c(nc2nc2sc4ccc(Cl)cc4n12)-c1ccccc1Sc1ccccc1-3 | 8.13% (active) | 29.1% | 16.4 | 10.7% | 6.89% (active) | 12.9% | 22.4% | 24.6% | 11.9% | 38.4% | 19.8% | 7.92% (active) | 38.2% | 42.2% | 5.48% (active) | 27.2% | 29.9% | 21.6% | –
8 | COc1ccc(OC)c(Cn2cc3c(c2)-c2oncc2CC3)c1 | 28.8% | 70.2% | 26 | 14.1% | 59.8% | 50.3% | 43.3% | 46% | 35.8% | 52% | 14.7% | 42% | 36.7% | 57.5% | -8.86% (active) | -7.35% (active) | 60.5% | 4.07% (active) | –
9 | Cc1cc2c(-c3nc4ccccc4[nH]3)c(O)c(O)cc2c(O)c1-c1c(C)cc2c(-c3nc4ccccc4[nH]3)c(O)c(O)cc2c1O | -19.5% (active) | -18.2% (active) | 20.2 | -53.7% (active) | 29.1% | -36.8% (active) | -25.4% (active) | -11.1% (active) | – | 16.6% | 6.02% (active) | 23.3% | -8.07% (active) | 6.93% (active) | -17.5% (active) | -24.5% (active) | -3.19% (active) | -3.53% (active) | -6.72% (active)
10 | COc1ccc2c(c1)/C(=C1/S/C(=N/c3nnc(C)s3)NC1=O)C(=O)N2Cc1ccc(Br)cc1 | 26.5% | 54.7% | 35.1 | 6.08% (active) | 25.7% | 29.6% | 20.7% | 34% | – | 41.6% | 34.8% | 53.4% | 49.6% | 36% | 15.4% | 42.7% | 57.4% | – | 68.3%
11 | COc1ccc(/C=C(/C(=O)N2CCN(c3ccc(C)cc3)CC2)c2cc(OC)c(OC)c(OC)c2)cc1N | 38.1% | 98.3% | 43.7 | 5.51% (active) | 17.6% | -12.8% (active) | 23.1% | 18.5% | -43.9% (active) | 5.56% (active) | 11.2% | 33.6% | 55.2% | 25.6% | 15.4% | -4.4% (active) | 73.8% | 3.96% (active) | –
12 | COc1ccc(-c2cn3ccnc3c(-c3ccc4ncn(C5CCCCC5)c4c3)n2)cc1 | 37.9% | 64.1% | 68.5 | 8.91% (active) | 47.7% | -20.9% (active) | 31.4% | 16.8% | -8.01% (active) | 18.2% | 7.96% (active) | 28.9% | -8.48% (active) | 50.1% | 7.49% (active) | -43.4% (active) | 73.7% | 10.8% | –
13 | COc1ccc(Cn2cc3c(c2)-c2oncc2CC3)cc1OC | 16.9% | 31.4% | 22.9 | 1.13% (active) | 84.4% | 20.5% | 25.9% | 22% | -18.2% (active) | 10.3% | 16.9% | 16.9% | 9.09% (active) | 33.1% | – | -21.5% (active) | 59.2% | – | –
14 | C=CCN(C)C | 102% | 97.3% | 114 | 108% | 110% | 93.7% | 100% | 106% | 121% | 119% | – | 97.7% | 111% | 106% | 103% | 109% | 106% | 107% | 111%
15 | Cc1nnc(-c2cc3c(ccc4ccccc43)oc2=O)c2cn(-c3ccc(Cl)cc3)nc12 | 86.9% | 92% | 98.8 | 94.5% | 85.9% | 81.2% | 95.2% | 97.5% | 111% | 107% | 80.6% | 77.5% | 103% | 87.3% | 95.9% | 114% | 109% | 98.1% | –
16 | COc1ccc(-c2nc(SCC(C)C)nc(Nc3ccccc3)c2C#N)cc1 | 86.3% | 83% | 70.8 | 18.7% | 88% | 88.3% | 48% | 51.9% | – | 100% | 82.1% | 93.5% | 98.8% | 87.9% | 77.1% | 70.5% | 83.8% | – | 96%
